Assay results from PubChem BioAssay AID1347385 (Zoeller Lab, School of Medicine, Boston University, 2020).
The campaign covered roughly 20,000 compounds. About 85 (0.4%) were called active.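 How the source made its calls: active means cell survival signal 2 SD away from solvent-only control wells, confirmed on one or two retests; inactive means the rest.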 This excerpt belongs to a sample that is enriched for actives.

assay: phospholipid synthesis inhibitors, CHO cells, primary screen, ZR-82 cells, Enamine library, screen 3 (AID 1347385); details: ZR-82 CHO cells, pyrene fatty acid UV survival, CellTiter Blue, peroxisome-deficient CHO-K1 mutant line, plus DGAT-1, DGAT-2 and ACAT inhibitors; at 10 µM unless noted;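 further: 3 h compound exposure then viability read about one day after UV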

| SMILES | outcome |
| --- | --- |
| COc1cc(/C=N/OCc2ccc([N+](=O)[O-])cc2)ccc1OC(F)F | inactive [setting not given] |
| CCCc1ccc(C2=C(C)SC3=NS(=O)(=O)CCN32)cc1 | inactive |
| COC(=O)C(C)N (stereo not given) | inactive |
| O=[N+]([O-])c1ccc(-n2nnc3ccccc32)c(Cl)c1 | inactive |
| NC=C(S(=O)(=O)c1ccc(Cl)cc1)S(=O)(=O)c1ccc(Cl)cc1 | inactive |
| Cc1cc(C)c(C)c(S(=O)(=O)N(C)C2CCS(=O)(=O)C2)c1C (stereo not given) | inactive |
| NC(CSC12CC3CC(CC(C3)C1)C2)C(=O)O (stereo not given) | inactive |
| NC(=S)c1cccc(Br)c1 | inactive |
| Fc1ccc(Cn2c3[n+](c4ccc(C(F)(F)F)cc42)CCCCC3)cc1 | inactive |
| Fc1ccc(NC(=S)Nc2ccc(SC(F)F)cc2)cc1Cl | active |
| O=c1c(Cl)c(N2CCCC2)cnn1-c1ccccc1 | inactive |
| O=S(=O)(c1ccc(Cl)c(N=C2SCCN2C2CCCCC2)c1)N1CCOCC1 | inactive |
| CN(C)/N=C/C=C1\CCC/C(=C\c2cc(Br)cs2)C1=O | inactive [setting not given] |
| c1nc(N2CCN(c3ncnc4sc5c(c34)CCCC5)CC2)c2c3c(sc2n1)CCCC3 | inactive |
| CC(C)(C)NC(=O)NC(=O)COC(=O)C1(C)CC1(Cl)Cl (stereo not given) | inactive |
| O=C1CSC2=NCN(c3ccccc3)CN12 | inactive |
| Clc1cc(Cl)c(N/N=C/c2cn(-c3ccccc3)nc2-c2cc3ccccc3o2)c(Cl)c1 | inactive [setting not given] |
| O=C(Nc1ccccc1)Nc1ccc(Cl)c(Cl)c1 | active |
| Nc1nc(SCC(=O)NCCN2CCOCC2)nc2sc3c(c12)CCC3 | inactive |
| O=S(=O)(c1cc(Br)ccc1Br)N1CCCc2ccccc21 | inactive |
| O=[N+]([O-])c1ccc(NC(=S)N=C2c3ccccc3CN2c2ccc(Cl)cc2)cc1 | inactive |
| CCOC(=O)C1=C(C)NC2=C(C(=O)CC(C)(C)C2)C1C (stereo not given) | inactive |
| O=C1NNS(=O)(=O)c2ccccc21 | inactive |
| CCCN(CC1CC1)Cn1c(=S)sc2ccccc21 | inactive |
| Cc1cc(C=C2Sc3ccccc3N2C)cc(C)[n+]1CCCn1ccnc1 | inactive |
| C#CCN=Cc1c(O)n(CCOC)c(=S)[nH]c1=O | inactive |
| Clc1ccc2nc(N/N=C/c3cccc4nccnc34)nc(-c3ccccc3)c2c1 | inactive [setting not given] |
| CCCSc1nsc(N)n1 | inactive |
| CCCCNC(=S)N(C)/N=C1\C(=O)Nc2ccc([N+](=O)[O-])cc21 | inactive [setting not given] |
| CCSc1nnc(SCC(=O)c2c(N)n(CC(C)C)c(=O)n(C)c2=O)s1 | inactive |
